Measured values from PubChem BioAssay AID504380 (National Center for Advancing Translational Sciences (NCATS), 2011).
Calls of active or inactive are those of the source. No rule for the calls is given here.

Test: RT-PCR Analysis of TSH-dependent transcripts in primary cultures of human thyrocytes
Details: RT-PCR mRNA levels, 48 h; DIO2 mRNA change: measured here: DIO2 transcript; NIS mRNA change: measured here: NIS transcript, concentration not given here; TG mRNA change: concentration not given here; TPO mRNA change: measured here: TPO transcript, concentration not given here; TSHR mRNA change: measured here: TSHR transcript, concentration not given here
Excerpt: TSH is an alpha/beta heterodimeric glycoprotein hormone secreted from the anterior pituitary gland which belongs to the glycoprotein hormone family. The actions of TSH are mediated by a seven-transmembrane receptor, which upon TSH binding couples preferentially to the G-alpha (s) protein (Gs), resulting in activation of adenylate cyclase and increase in cyclic adenosine 3', 5' monophosphate (cAMP). The TSH receptor (THSR) is mainly expressed in thyroid follicular cells and regulates their growth and function. This cell based assay was conducted on a TSHR transfected HEK 293 cell line, measuring cAMP stimulation using antibody-based Homogeneous Time Resolved Fluorescence (HTRF). Our goal is to identify small molecules that will inhibit (antagonize) the thyroid-stimulating hormone receptor (TSHR), a member of the 7 transmembrane-spanning receptor (7TMR) family of cell surface receptors. TSHR-mediated hyperthyroidism is important in thyroid pathology. The development of small molecule antagonists of TSHR may lead to therapeutic approaches for TSHR-mediated hyperthyroidism caused by constitutively activating mutations or stimulating auto-antibodies associated with Graves' disease. Graves' disease is the leading cause of hyperthyroidism and is caused by autoantibodies that stimulate TSHR (TsAbs) causing thyroid growth and unregulated overproduction of thyroid hormones and existing treatments have liabilities (agranulocytosis). In addition, TSHRs are known to be expressed in multiple extrathyroidal tissues including bone, brain, kidney, testis, fat and cells of the immune system but the role of the TSHR in these tissues is not clear. Therefore, TSHR antagonists/inverse agonists could be used as probes of extrathyroidal TSHR function. Finally, TSHR inverse agonists, which are a subclass of antagonists that inhibit agonist-independent (or basal or constitutive) TSHR signaling, could be used to inhibit TSH-independent signaling in patients with recurrent or metastatic thyroid cancer who are receiving thyroid hormone to suppress TSH. This assays looks for effects on TSH-dependent functions in primary human thyrocytes. Total RNA is purified using RNeasy Micro kits. RT-PCR is performed in 25-ul reactions using cDNA prepared from 100 ng or less of total RNA and Universal PCR Master Mix (Applied Biosystems). mRNA levels are measured using primers and probes from Applied Biosystems. Quantitative RT-PCR results are normalized to GAPDH to correct for differences in RNA input.
Thyroid tissue samples were collected from normal thyroid tissue from patients undergoing total thyroidectomy for thyroid cancer at the National Institutes of Health Clinical Center. Surgical specimens were maintained in Hanks' balanced salt solution (HBSS) on ice, minced into small pieces, and digested with 3 mg/ml collagenase type IV (Life Technologies). Monodispersed cells were plated in 10 ml DMEM with 10% FBS in 10-cm tissue culture dishes and incubated at 37C in a humidified5%CO2 incubator, and after 24 h, the primary cultures of adherent thyroid cells were obtained. For determination of thyroglobulin (TG), thyroid peroxidase (TPO), TSHR, sodium iodide symporter (NIS), or deiodinase type 2 (DIO2) mRNAexpression, thyrocytes were seeded into 12-well plates at a density of 1 x 10^5 cells per well. The cells were incubated in DMEM with 2% FBS and 1 mM 3-isobutyl-1-methylxanthine (IBMX) for 48 h in the presence or absence of compound.
For COc1ccc(C2Nc3ccccc3C(=O)N2Cc2ccco2)cc1COc1c(C)cccc1C (stereo not given), the TSHR mRNA change was -33%, the TPO mRNA change was -40% and the DIO2 mRNA change was 0%. For the same compound, the TG mRNA change was -71% (active) and the NIS mRNA change was -35%.
